# High-throughput results (PubChem)
# IP6K1 inhibitor = IP6K1 kinase inhibition; Q92551; IP6K1 kinase, ADP-Glo luminescence, 2 h; stronger effect = lower value; activity change, % (series mostly up to about 58 µM); actives 0.81% (n = 140,000); in the data active means activity change below about -25%; further: on the % scale 0 is the no-effect control and ±100 the full control effect
# Target sequence (Q92551 whole entry, looked up): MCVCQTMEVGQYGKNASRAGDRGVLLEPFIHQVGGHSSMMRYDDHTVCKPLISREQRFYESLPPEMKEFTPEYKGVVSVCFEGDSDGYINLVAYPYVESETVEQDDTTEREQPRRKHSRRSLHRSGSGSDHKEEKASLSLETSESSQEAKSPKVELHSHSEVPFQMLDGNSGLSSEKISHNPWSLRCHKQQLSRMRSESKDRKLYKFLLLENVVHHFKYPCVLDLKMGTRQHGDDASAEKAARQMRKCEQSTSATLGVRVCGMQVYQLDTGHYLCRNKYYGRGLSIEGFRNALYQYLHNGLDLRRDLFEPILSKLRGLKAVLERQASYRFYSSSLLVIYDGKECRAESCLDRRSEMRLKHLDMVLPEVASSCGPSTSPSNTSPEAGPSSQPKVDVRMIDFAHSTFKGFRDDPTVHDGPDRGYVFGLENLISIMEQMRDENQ
#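 ADP-Glo luminescence measures ADP made by human IP6K1 during a 2 h RT reaction with ATP/IP6 (mix at 1.3 mM/130 uM); top library doses 57.5 and 19.1 uM final.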
# KDM5B inh = inhibitors of human KDM5B histone demethylase; Q9UGL1; KDM5B demethylase, FDH-coupled NADH fluorescence (FDH is formaldehyde dehydrogenase); Potency, µM (series often up to 57.7 µM), usual class: inhibitors; actives 2.6% (n = 220,000); further: potency means the concentration at half of the fitted maximal effect; 0% is about no effect; nearly all actives have a fitted effect of over 70% in size
#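 Here, H3K4me3 peptide (12.5 µM in substrate mix) is demethylated by KDM5BΔAP, 200 nM final, after 10 min compound exposure. Formaldehyde product is coupled through FDH (0.25 U/mL in mix) to NADH fluorescence; 30-min ΔRFU feeds dose-response curves.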
# HEK293 viab = counter-screen for SNCA expression inhibitors: cell viability; Potency, µM (series often up to 57.1 µM), without a hit: top-dose activity change, negative = cytotoxicity, usual class: cytotoxic; actives 0.12% (n = 150,000); HEK-293-SNCA-luc viability, GF-AFC fluorescence, 24 h;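 further: potency means the concentration at half of the fitted maximal effect; 0% = DMSO-treated cells and -100% = medium-only wells without cells; nearly all actives have a fitted effect of over 30% in size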
#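 Cytotoxicity counterscreen: after 24 h compound treatment of genome-edited SNCA-luciferase HEK-293 cells, live-cell protease substrate GF-AFC read by fluorescence after 30 min; activity scaled between DMSO (0%) and medium-only (-100%), curves Hill-fitted.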
# SNCA expr inh = reduces expression of the alpha-synuclein gene; HEK-293 SNCA-luciferase knock-in, luminescence, 24 h; Potency, µM (titrated, usually from 57.2 µM), without a hit: at the highest dose activity change, negative = inhibition, actives largely listed as inhibitors; actives 0.17% (n = 140,000); AID 1671194;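 further: potency means the concentration at half of the fitted maximal effect; plate controls were DMSO cells for no effect and cell-free wells for full effect; nearly all actives have a fitted effect of over 45% in size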
# IP6K1 inh cnf = human IP6K1 inhibition, confirmatory. shares compounds with IP6K1 inhibitor. recombinant IP6K1 kinase, ADP-Glo luminescence, 2 h. Potency, µM (titrated, usually from 49 µM), without a hit: at the highest dose activity change, negative = inhibition, hits mostly inhibitors. AID 1645852. actives 13% (n = 1,200); further: potency means the concentration at half of the fitted maximal effect; on the % scale 0 is the no-effect control and ±100 the full control effect; nearly all actives have a fitted effect of over 65% in size
# Active calls of the source: *; i = inactive; ? = inconclusive; . = no result shown; [ ] = another dose, or the depositor's remark. An excerpt weighted towards active compounds, which were near 3% of everything screened. Unless noted, the call rests on the fitted dose curve; in most records, active means well fitted curve in the direction sought with a large enough effect; inconclusive means small, poorly fitted or top-dose-only effect, or another doubt; inactive means no such curve, though single readings can be large; an effect the other way counts as inactive or inconclusive.
SMILES,IP6K1 inhibitor,KDM5B inh,HEK293 viab,SNCA expr inh,IP6K1 inh cnf
O=C(c1ccncc1)N1CCN(Cc2ccccc2-c2ccccc2F)CC1,0,.,3%[12.5 µM],18%,.
CN(C)Cc1nnc(C2CC(NC(=O)c3ccccc3-c3ncn[nH]3)C2)n1C (stereo unspecified),-28*,i,1%,-15%,-10%
Cn1cc(C(=O)N2CC(Oc3ccc(-c4nc(-c5ccccc5)no4)cc3)C2)cn1,5,i,-2%,24%,.
O=C(O)CCc1ccc(-c2ccccc2)n1-c1ccc(C(=O)O)cc1,-27*,?,7%,12%,-12%
O=C(c1ccc(F)c(F)c1Nc1ccc(I)cc1F)N1CC(O)([C@H]2CCCCN2)C1,.,.,-3%,8%,-3%
Cc1ccc([S+](=O)([O-])N2CCCC(C(=O)N3CCC4(CC3)CC(=O)Nc3ccccc3O4)C2)cc1 (stereo unspecified),-1,.,-26%,-14%,.
O=C(c1ccc2oc(-c3ccnc(Cl)c3)nc2c1)N1CCOCC1,-14,.,-5%[12.5 µM],-23%,.
c1ccc(Nc2cc3c(cn2)NCCN(Cc2ccc4[nH]ccc4c2)C3)cc1,-30*,32µM*,?,-28%[87.6 µM],-10%
Cn1cc(-c2cc(=O)c3ccnc(Nc4ccc5[nH]ccc5c4)c3o2)cn1,-38*,i,-15%[87.6 µM],-6%[87.6 µM],?
Cn1ncc2c(C(=O)C3CCN(Cc4ccccc4)CC3)cc(-c3ccccc3C(F)(F)F)nc21,7,.,.,.,.
Cn1c(=O)c2c(n3c4ccccc4nc13)NC(=O)CC2c1ccccc1F (stereo unspecified),-28*,?,4%,19%,-20%
Cc1cccc(C)c1-c1nc(C(=O)NCc2ccc3c(c2)OCO3)n2ccccc12,6,28µM*,5%,29%,.
O=C(NCc1c[nH]c2ncccc12)c1ccncc1,23,i,6%[87.6 µM],-18%[87.6 µM],.
Cn1nc(-c2ccncc2)cc1NC(=O)c1ccc(C(F)(F)F)cc1,-2,.,-8%,-15%,.
CC(C)(C)OC(=O)N1CCC(c2c(C(=O)NCc3ccccc3)cnn2-c2ccc(F)cc2)CC1,-11,i,11%,11%,.
O=C([C@@H]1CCCN1c1nccc(Nc2ccccc2Cl)n1)N1CCOCC1,0,.,?,10%,.
C[C@]12CC[C@H](O)CC1=CCC1C2CC[C@]2(C)C(n3cnc4ccccc43)=CCC12 (stereo partly specified),-26*,.,-1%,-1%,?
COc1cc2nc(-c3cc(F)ccc3O)nc(N[C@@H]3CNC[C@H]3C(C)(C)O)c2cc1OC,-62*,.,?,.,3.3µM*
Cc1ccc(Cl)cc1NC(=O)c1csnn1,-37*,i,-4%,-13%,?
COc1ccccc1CCNC(=O)CCc1c(C)c2cc3c(C)c(C)oc3cc2oc1=O,-25*,?,3%,-13%,-13%
O=C(CCC1CCN(c2cc(NC3CC3)ncn2)CC1)NCc1ccc(F)cc1,17,i,5%,?,.
O[C@@H]1CN(Cc2ccc(-n3cccn3)cc2)CC[C@H]1c1ccc(F)cc1,-2,?,-8%,3%,.
COc1ccc(Nc2cc(C(=O)NCc3ccccc3)c3ccccc3n2)cc1,-44*,i,-1%,-5%,-10%
COc1cc2c(cc1OC)C(C[C@H]1CN(C(=O)c3ccc(F)cc3)CC[C@H]1CC(=O)O)=NCC2,-1,i,13%,9%,.
COc1ccc(CN2CCCC23Cc2ccccc2CNC3=O)c(O)c1 (stereo unspecified),-7,i,3%,-10%,.
SMILES,IP6K1 inhibitor,KDM5B inh,HEK293 viab,SNCA expr inh,IP6K1 inh cnf
CN1C[C@H](NCc2ccc(F)cc2)CCC[C@@H](C(=O)NC2CC2)CC1=O,-26*,i,6%[87.6 µM],5%[87.6 µM],?
CCOc1ccc(NC(=O)c2cc(-c3ccc[nH]3)n[nH]2)cc1,15,i,-11%,13%,-4%
Fc1ccccc1CN1CCC[C@H]1c1nc(-c2ccnc(N3CCOCC3)c2)no1,13,?,-5%[87.6 µM],18%[87.6 µM],.
Fc1ccc(-c2ccc3ncc(Nc4ccccn4)n3n2)cc1,-19,i,4%[87.6 µM],30%[87.6 µM],.
O=C1C(N2CCN(Cc3ccc[nH]3)CC2)CCN1Cc1ccccn1 (stereo unspecified),8,?,-2%,12%,-6%
O=C1c2ccccc2-[n+]2ccc3c([nH]c4ccccc43)c21,.,.,?,3µM*,-24%
